Broadly, the inhibition is the change of the read-out against control, counted positive when it falls.

Out of some 4,300 compounds screened, about 3,000 (70%) were called active. So high a share suggests a set chosen from earlier hits. Not all results are given here. Values without a mark were called inactive.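 How the source made its calls: active means inhibition above a per-plate cutoff, the mean inhibition of sample wells plus 3 SD (cut at about 35% in these data); inactive means the rest.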

The nature of the experiment: small molecules binding CAG repeat RNA – biochemical, fluorescence, confirmation (AID 652065).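 Further: loss of TO-PRO-1 fluorescence as compound displaces dye from 1x1 AA loop RNA; 0% = DMSO only wells and 100% = 100 µM mitoxantrone.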 Conditions: r(CAG) RNA repeat, TO-PRO-1 dye displacement fluorescence; at 3 µM; hits give high values.
For the compound `COc1ccc2c(c1)[C@@]13CCCCC1[C@@H](C2)NCC3` (some centres not stated), the inhibition is -0.72%.

`O=C1CC(=O)N(Cc2ccccc2)C(=O)N1CCCCCCN1C(=O)CC(=O)N(Cc2ccccc2)C1=O`: the inhibition is 54.7% (active).

Consider `COc1cccc(N2C(=O)NC(=O)/C(=C\c3ccc([N+](=O)[O-])s3)C2=O)c1`, for which the inhibition is 48% (active).

With `O=C1NC(=O)N(c2ccccc2)C(=O)/C1=C/c1ccc([N+](=O)[O-])s1`, the inhibition is 61.7% (active).

Turning to `CC/C(=N\NC(=O)c1ccccc1O)c1c(O)n(Cc2ccccc2)c(=O)[nH]c1=O`, the inhibition was 75.3% (active).

On to `COc1ccc(N2C(=O)/C(=C/c3ccco3)C(=O)NC2=S)cc1`, for which the inhibition is 87% (active).

Take `O=C1NC(=O)N(Cc2ccco2)C(=O)/C1=C\c1ccc(-c2ccc(F)cc2)o1`: the inhibition is 20.4%.

Values taken from PubChem BioAssay AID652065 (The Scripps Research Institute Molecular Screening Center, 2013).
